We go through 101 compounds from PubChem BioAssay AID624330 (Southern Research Specialized Biocontainment Screening …, 2012).

The whole screen tested about 340,000 compounds, of which about 2,100 (0.62%) were called active. Not all results are given here. Measured potencies and affinities stand elsewhere. Unmarked numbers belong to inactive results.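 The calls were made as follows: active = first-screen hits whose inhibition reached a set limit at any dose in the follow-up dose series; inconclusive = inhibition above the set first-screen limit but never retested; inactive = the rest.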

This experiment deals with Rac GTPase-activating protein 1 (Homo sapiens) (UniProt Q9H0H5). Nature of the experiment: blockers of MgcRacGAP-driven Rac1 GTP hydrolysis – biochemical, ADP Hunter fluorescence, primary and confirmatory, confirmation (AID 624330).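 Also: fluorescence reports GDP produced by GAP-driven GTP hydrolysis.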 Particulars: MgcRacGAP-stimulated Rac1 GTP hydrolysis, at 30 µM, hits give high values, GST-tagged Rac1 F28L mutant substrate.
Chain of Rac GTPase-activating protein 1 (Homo sapiens) (Q9H0H5 whole entry, looked up): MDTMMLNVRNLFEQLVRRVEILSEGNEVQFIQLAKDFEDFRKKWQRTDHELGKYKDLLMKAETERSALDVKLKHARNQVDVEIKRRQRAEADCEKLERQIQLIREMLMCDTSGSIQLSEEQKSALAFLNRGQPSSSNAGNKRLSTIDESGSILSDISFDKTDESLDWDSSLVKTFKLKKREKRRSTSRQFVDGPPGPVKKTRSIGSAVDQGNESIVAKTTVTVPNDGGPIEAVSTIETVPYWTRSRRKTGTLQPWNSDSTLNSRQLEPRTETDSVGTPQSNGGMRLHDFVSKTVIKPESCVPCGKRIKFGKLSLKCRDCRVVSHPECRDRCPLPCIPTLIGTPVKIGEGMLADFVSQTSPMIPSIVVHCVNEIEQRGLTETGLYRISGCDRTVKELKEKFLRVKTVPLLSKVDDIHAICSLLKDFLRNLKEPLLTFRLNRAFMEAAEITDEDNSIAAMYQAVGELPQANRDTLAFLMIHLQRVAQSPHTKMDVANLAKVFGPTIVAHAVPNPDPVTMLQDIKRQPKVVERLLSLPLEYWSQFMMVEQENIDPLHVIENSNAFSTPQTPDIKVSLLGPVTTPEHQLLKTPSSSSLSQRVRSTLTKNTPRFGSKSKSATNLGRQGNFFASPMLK
For the compound `CCCCNC(=O)Cn1cnc2c(cnn2-c2ccc(C)cc2)c1=O`, the inhibition is 6.17%.

Consider `Clc1ccc(N=c2ssnc2Cl)cc1`, for which the inhibition is 14.7%.

On to `Clc1nssc1=Nc1ccccc1`, for which the inhibition was 13.8%.

Take `O=C(N/N=C/c1ccc([N+](=O)[O-])o1)c1cc(-c2cccc(Br)c2)nc2ccccc12`: the inhibition was -2.15%.

For the compound `C/C(=N\N=c1/sc2ccccc2n1C)c1ccc(N2CCOCC2)cc1`, the inhibition is 6.81%.

Take `Cn1c(=Nc2ccc(N3CCOCC3)cc2)ccc2ccccc21`: the inhibition was 16.1%.

As to `O=[N+]([O-])c1cccc(-c2ccc(C(=S)N3CCN(c4ccc(F)cc4)CC3)o2)c1`, the inhibition is 5.79%.

`CN(C)c1ccc2nsnc2c1[N+](=O)[O-]`: the inhibition was 7.42%.

On to `Cc1ccc2nsnc2c1NC(=O)c1ccc([N+](=O)[O-])cc1`, for which the inhibition is 14.4%.

For `Brc1ccc(-c2cn3c(n2)SCC3)cc1`, the inhibition was 15.1%.

With `Cc1ccc(-c2cn3c(n2)SCC3)cc1`, the inhibition was 14.4%.

Take `CCCCNc1c(-c2ccc(SC3CCCCC3)c(OC)c2)nc2ccc(C)cn12`: the inhibition is 2.06%.

As to `O=C(Nc1ncccn1)C1c2ccccc2Oc2ccccc21`, the inhibition is 2.37%.

Regarding `COC(=O)c1ccc(Oc2ccc3nnc(C)n3n2)cc1`, the inhibition is -0.14%.

As for `COc1ccc2nnc(-c3ccccc3)n2n1`, the inhibition is 10.9%.

Take `CC(=O)Nc1ccc2sc(NC(=O)CN3CCOCC3)nc2c1`: the inhibition was 7.43%.

Turning to `CCCCc1cc(=O)oc2cc(OCC(=O)Nc3ccccn3)ccc12`, the inhibition was 11.4%.

Turning to `Cc1cccn2c(N)c(-c3ccccc3)nc12`, the inhibition was 7.39%.

In the case of `Cc1ccn2c(=O)cc(C)nc2c1`, the inhibition was -1.02%.

Take `CSc1nc(=O)n2cccc(C)c2n1`: the inhibition was 0.29%.

Take `Cc1ccn2c(C(C)O)nnc2c1` (stereo unspecified): the inhibition is 11.7%.

As for `c1ccn2c(Cc3nnc4ccccn34)nnc2c1`, the inhibition is 3.25%.

As for `Fc1ccc(-c2nnc3ccccn23)cc1`, the inhibition was 0.86%.

As to `O=C(CCC(=O)N1CCOCC1)NCCc1ccccc1`, the inhibition is 0.87%.

As to `CCN(CC(=O)Nc1ccc(NC(C)=O)cc1)C(=O)c1ccc2c(c1)S(=O)(=O)N=C1CCCCCN12`, the inhibition is 1.15%.

For `CCOc1ccccc1NC(=S)N1CCCCCC1`, the inhibition is 5.32%.

Take `CCOC(=O)/C(C#N)=C1/C=CN(Cc2ccccc2)C=N1`: the inhibition is 6.15%.

In the case of `CCCCN1C(=O)/C(=C(/C#N)C(N)=O)c2ccccc21`, the inhibition was 10.6%.

For the compound `CCOC(=O)/C(C#N)=C1/C=Cc2ccccc2N1CC`, the inhibition is 12.8%.

Consider `CCOC(=O)C(C#N)=C1CCN(Cc2ccccc2)CC1`, for which the inhibition is 11.1%.

Turning to `Cc1ccc(C(=O)NC(NCc2ccco2)C(Cl)(Cl)Cl)cc1` (stereo unspecified), the inhibition was 2.01%.

For the compound `O=C(NCCCN1CCCC1)c1ccc2c(c1)N(Cc1ccccc1)CCS2`, the inhibition is -3.35%.

Take `O=C(COC(=O)CCc1c[nH]c2ccccc12)NCc1ccccc1`: the inhibition is 4.56%.

Regarding `COCCNC(=S)N(Cc1cc2cc(C)ccc2n2nnnc12)C1CCCC1`, the inhibition was 1.01%.

As for `COc1ccc(C(=O)NC(=S)N(C)Cc2ccccc2)cc1Br`, the inhibition was 3.69%.

On to `Cc1nc2scc(C)n2c(=O)c1S(=O)(=O)N1CCN(c2ccccc2)CC1`, for which the inhibition was 1.78%.

As to `Cc1nc2scc(C)n2c(=O)c1S(=O)(=O)N1CCN(c2ccc(F)cc2)CC1`, the inhibition was 5.64%.

For `O=CN(/C=C1\Sc2ccccc2C1=O)Cc1ccccc1`, the inhibition was 10%.

In the case of `Cc1sc2ncnc(Nc3ccccc3)c2c1C`, the inhibition is 4.64%.

Regarding `Cc1ccc(Nc2ncnc3sc(C)c(C)c23)cc1`, the inhibition was 18.3%.

Consider `COc1ccc(/C=N/Nc2ncnc3sc(C)c(C)c23)cc1`, for which the inhibition is 11.8%.

Regarding `Cc1sc2ncnc(N/N=C/c3cccc(O)c3)c2c1C`, the inhibition was 20.2%.

In the case of `COCCOc1cc(NC(=O)CS(=O)(=O)CC(=O)N(C)C)c(Cl)cc1Cl`, the inhibition is -10.1%.

Take `O=C(Nc1cccc(Cl)c1)C1C2C=CC3(O2)C1C(=O)N(CCN1CCCCC1)C3C(=O)NC1CCCCC1` (stereo unspecified): the inhibition was 4.26%.

On to `CCN(CC)C(=O)CN(c1ccc(C)cc1)S(=O)(=O)c1ccc(SC)cc1`, for which the inhibition was 3.34%.

As for `COc1ccc(C2CC(=O)Nc3ccccc3S2(=O)=O)cc1OC` (stereo unspecified), the inhibition was 11.4%.

Regarding `O=C(Nc1cccc(C(=O)Nc2ccccc2F)c1)c1ccccc1`, the inhibition is -9.87%.

On to `CN(C)c1ccc(/C=C/c2ccncc2)cc1`, for which the inhibition was 16.4%.

Turning to `CN(C)c1ccc(/C=C/C(=O)c2cccnc2)cc1`, the inhibition is 10.2%.

Consider `O=C(CSc1ccc2nnc(-c3cccnc3)n2n1)Nc1ccccc1C(F)(F)F`, for which the inhibition was 6.49%.

Take `OCC(CO)(CO)N=Cc1cc(Br)ccc1O`: the inhibition is 8.85%.

On to `CCN(CC)c1ccc(N=Cc2cc(Br)ccc2O)cc1`, for which the inhibition was 10.9%.

Turning to `Oc1ccc(Cl)cc1C=Nc1ccccc1Br`, the inhibition is 4.11%.

Consider `Cc1cccc(C=Nc2ccc3c(c2)oc2ccccc23)c1O`, for which the inhibition is 25.6%.

On to `Oc1cccc(C=Nc2cccc3ccccc23)c1O`, for which the inhibition is -2.71%.

On to `Oc1ccc(Cl)cc1/C=N/c1nccs1`, for which the inhibition was 3.22%.

`COc1ccccc1-c1nnc(SCC(=O)Nc2ccc(S(N)(=O)=O)cc2)n1C`: the inhibition is 7.69%.

For the compound `C[C@H](CO)N1C[C@H](C)[C@H](CN(C)C(=O)Nc2ccc(C(C)(C)C)cc2)OCc2cnnn2CCCC1=O`, the inhibition was -5.61%.

Consider `COc1ccc(OC)c(S(=O)(=O)NCC(=O)NC2CCCc3ccccc32)c1` (stereo unspecified), for which the inhibition was 6.06%.

Take `O=C(Nc1ccc2c(c1)OCO2)C1CCCN1C(=O)OCc1ccccc1` (stereo unspecified): the inhibition was 6.44%.

With `C=CCN(CC=C)CCOc1ccc(OC(C)C)cc1`, the inhibition is 26.4%.

For `COc1ccc2nc(C)cc(SCC(=O)N/N=C/c3ccccc3)c2c1`, the inhibition was 5.43%.

Consider `COc1ccc2nc(C)cc(SCC(=O)N/N=C/c3ccc(O)cc3O)c2c1`, for which the inhibition is 17.7%.

As for `COc1ccc2c(c1)c(C(=O)N/N=C/c1ccc(OC)c(OC)c1)c(C)n2C`, the inhibition is -2.93%.

Consider `COc1ccc2c(c1)c(C(=O)N/N=C/c1cccc(O)c1)c(C)n2C`, for which the inhibition was 16.9%.

For the compound `CC(=O)Nc1c2c(nn1-c1ccc(Cl)cc1)CSC2`, the inhibition is 2.25%.

For the compound `O=C(CCc1ccccc1)NNC(=O)COc1ccccc1`, the inhibition is 11.8%.

Consider `Cc1ccc2ccc(C(Nc3cccc(C(F)(F)F)c3)c3cccnc3)c(O)c2n1` (stereo unspecified), for which the inhibition was 10.8%.

On to `COc1cc(CCC(=O)OCC(=O)N(CCC#N)c2ccccc2)cc(OC)c1OC`, for which the inhibition was 7.7%.

In the case of `CCOc1cc(CNC)ccc1OCC(=O)NC(C)(C)C`, the inhibition was 2.12%.

In the case of `CCOc1cc(CNc2ncn[nH]2)ccc1OCC(=O)NC(C)(C)C`, the inhibition is 1.46%.

With `COc1cccc(CNc2ccc3[nH]c(=O)[nH]c3c2)c1OCc1ccc(F)cc1`, the inhibition is 26.2%.

With `COc1cc(CNc2ccc3[nH]c(=O)[nH]c3c2)ccc1OCc1ccc(C)cc1`, the inhibition is 16.9%.

For `Cc1ccc(NCc2ccccc2OCc2ccccc2F)cc1`, the inhibition is 11.5%.

As for `Oc1ccc(NCc2ccccc2OCc2ccccc2)cc1`, the inhibition was 11.9%.

As for `COc1cccc(CNCCO)c1OCc1ccccc1Cl`, the inhibition was 9.99%.

For `COc1cc(CNc2ncn[nH]2)ccc1OCc1cccc(C)c1`, the inhibition was 8.87%.

For `COc1ccc(C(=O)Nc2ccncc2)c(OC)c1`, the inhibition is 13.1%.

`Cn1cc(C(=O)C(=O)NC2CCCCC2)c2ccccc21`: the inhibition was 10%.

For the compound `COc1ccc(C(CNC(=O)c2ccc(NS(=O)(=O)c3ccc(F)cc3)cc2)N2CCOCC2)cc1` (stereo unspecified), the inhibition was 4.8%.

As to `CN(CC(=O)Nc1ccc(F)c(F)c1F)C(=O)CN1C(=O)NC2(CCCC2)C1=O`, the inhibition was 9.6%.

Take `CCOC(=O)c1cc2ccc3ccccc3c2oc1=O`: the inhibition is 8.31%.

Take `Cc1ccc2c(c1)nnn2C1CCN(CC(=O)NNC(=O)c2ccco2)CC1`: the inhibition is 0.28%.

`CCOc1cccc(CNc2ccc(O)cc2)c1OCc1ccc(Cl)cc1`: the inhibition is 19.5%.

In the case of `CCOc1cccc(CNc2ccc(O)cc2)c1OCc1ccccc1Cl`, the inhibition is 29.3%.

With `CCCCCCN1C[C@@H](O)[C@H](n2cc(-c3ccc(F)cc3)nn2)C[C@@H]1c1ccc(C)cc1`, the inhibition was 6.07%.

Turning to `CNCc1c(OCc2ccccc2F)ccc2ccccc12`, the inhibition was -6.3%.

Consider `O=C1C(=Cc2cccs2)C(=O)c2ccccc21`, for which the inhibition is 4.2%.

As to `O=C1/C(=C\c2ccco2)NC(=S)N1c1ccccc1`, the inhibition was 21.9%.

Consider `O=C1/C(=C/c2ccco2)CCc2ccccc21`, for which the inhibition was 8.52%.

`O=C1CNC(=O)/C(=C/c2cccs2)N1`: the inhibition was 0.05%.

Regarding `O=C1/C(=C\c2ccco2)SC(=S)N1c1ccccc1`, the inhibition was 23.6%.

Take `O=C1CNC(=O)/C(=C/c2ccco2)N1`: the inhibition was 14.3%.

`O=C1NC(=O)/C(=C/c2ccco2)N1`: the inhibition is 11%.

Regarding `O=C1/C(=C\c2ccco2)CCC/C1=C\c1ccco1`, the inhibition is 38.4%.

With `O=C(NCc1cccc(Cl)c1)c1ccc(CS(=O)Cc2ccccc2Cl)o1` (stereo unspecified), the inhibition was -7.5%.

`C[C@@H]1CCCCO[C@H](CN(C)C(=O)Nc2ccc3c(c2)OCO3)[C@H](C)CN([C@@H](C)CO)C(=O)c2cc(NS(=O)(=O)c3ccc(Cl)cc3)ccc2O1`: the inhibition was 10.2%.

With `O=C(CN1CCOc2ccccc21)NCc1ccccc1`, the inhibition is -7.36%.

As to `O=C(N/N=C\c1ccccn1)C1COc2cc3ccccc3cc2O1` (stereo unspecified), the inhibition is 15.9%.

Regarding `CN1/C(=C/C2CC(=O)NC2=O)C(C)(C)c2ccccc21` (stereo unspecified), the inhibition was 6.09%.

`O=c1oc2c(CN3CCCCC3)c(O)ccc2c2c1CCCC2`: the inhibition is -1.27%.

As a reminder, the inhibition is the change of the read-out against control, counted positive when it falls.
